Assay [1] can be described thus: CCTE_Simmons_MITO_basal_resp_rate: CCTE's HepG2 Seahorse XF Respirometric Screening Assay at Basal Respiratory State, Simmons Lab (AID 2284001; active = hit-call score of the fitted dose curve at least 0.9, where 1 is the maximum; inactive = score below 0.9). Particulars: actives raise or lower the signal. A digest of the protocol:
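Basal-phase OCR of HepG2 cells on a Seahorse XF96, analysed by bidirectional fit relative to DMSO vehicle; chemicals at 7 concentrations, 125 nM–100 uM final; three biological replicates; fenpyroximate and 2,4-dinitrophenol positive controls.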

The target of assay [2] is Nucleoli Translocation, AR (gene 367) (UniProt P10275). The assay is described as follows: UPITT_HCI_U2OS_AR_TIF2_Nucleoli_Antagonist: University of Pittsburgh U2OS Androgen Receptor-Transcriptional Intermediary Factor 2 (AR-TIF2) Antagonism High Content Imaging Assay for Nucleoli Translocation (AID 2283997). A digest of the protocol: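 Compounds are added at 20 uM final concentration in 0.2% DMSO to U2OS cells carrying AR-RFP and TIF2-GFP fusions. Nucleolar AR-RFP fluorescence is then quantified by automated imaging. Antagonism is fitted positively against DHT baseline.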

Assay [3] shares this target. The assay is described as follows: UPITT_HCI_U2OS_AR_TIF2_Nucleoli_Agonist: University of Pittsburgh U2OS Androgen Receptor-Transcriptional Intermediary Factor 2 (AR-TIF2) Agonism High Content Imaging Assay for Nucleoli Translocation (AID 2283998). A digest of the protocol: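 RFP-AR / GFP-TIF2 cells; cpds diluted in serum-free medium; single-point screen 20 uM final (0.2% DMSO), actives confirmed in triplicate; conc-response 0.195–50 uM final (0.5% DMSO). Readout: nucleolar red fluorescence, positive direction vs DMSO.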

The target of assay [4] is Ratio of Nucleoli Translocation and Cytoplasm, AR (gene 367) (UniProt P10275). Description: UPITT_HCI_U2OS_AR_TIF2_Nucleoli_Cytoplasm_Ratio_Antagonist: University of Pittsburgh U2OS Androgen Receptor-Transcriptional Intermediary Factor 2 (AR-TIF2) Antagonism High Content Imaging Assay for Ratio of Nucleoli Translocation and Cytoplasm (AID 2283999).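 Also: antagonists lower the DHT-driven ratio of nucleolar to cytoplasmic red signal.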 A digest of the protocol: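 High-content imaging of red fluorescence ratio, nucleoli versus cytoplasm, in U2OS expressing AR-RFP and TIF2-GFP, fitted relative to DHT. Compounds tested once at 20 uM final, then 0.195 to 50 uM final in serial dilution.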

Assay [5] has the same target. Description: UPITT_HCI_U2OS_AR_TIF2_Nucleoli_Cytoplasm_Ratio_Agonist: University of Pittsburgh U2OS Androgen Receptor-Transcriptional Intermediary Factor 2 (AR-TIF2) Agonism High Content Imaging Assay for Ratio of Nucleoli Translocation and Cytoplasm (AID 2284000).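 Also: hits raise the red nucleolar to cytoplasm ratio above vehicle.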 A digest of the protocol: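 Human osteosarcoma U2OS line, AR-RFP plus TIF2-GFP; compounds 0.195–50 uM final, 0.5% DMSO. Readout: nucleolar/cytoplasmic RFP ratio by HCI, positive direction vs DMSO baseline.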

Another assay relates to DIO1 (gene 1733). Description: CCTE_GLTED_hDIO1: CCTE's human Deiodinase 1 (DIO1) Inhibition Assay, Great Lakes Toxicology and Ecology Division (GLTED) Lab (AID 2283987).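 Also: isolated human DIO1 enzyme in a cell-free setup rather than cells; enzyme activity read as free iodide liberated from substrate via Sandell-Kolthoff colorimetry.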 A digest of the protocol: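 Steps: human DIO1 enzyme plus test chemical, 3 h incubation; free iodide then quantified in a second Sandell-Kolthoff step by absorbance. DMSO served as negative control and baseline.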

The nature of assay [6]: CCTE_Harrill_HTTr_Viability_DMEM_6hr: (Pilot) CCTE's 6-hour Cell Viability Assessment for the High-Throughput Transcriptomics (HTTr) Platform, in MCF-7 cells cultured in DMEM + 10% fetal bovine serum, Harrill Lab (AID 2283973; active = hit-call score of the fitted dose curve at least 0.9, where 1 is the maximum; inactive = score below 0.9). A digest of the protocol: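 Propidium iodide uptake imaged by high-content analysis after six hours of chemical treatment in an eight-concentration series. Cells: MCF-7 grown in DMEM with 10% fetal bovine serum; DMSO as baseline.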

The nature of assay [7]: CCTE_Harrill_HTTr_Viability_DMEM_12hr: (Pilot) CCTE's 12-hour Cell Viability Assessment for the High-Throughput Transcriptomics (HTTr) Platform, in MCF-7 cells cultured in DMEM + 10% fetal bovine serum, Harrill Lab (AID 2283974; active = hit-call score of the fitted dose curve at least 0.9, where 1 is the maximum; inactive = score below 0.9). A digest of the protocol:
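Propidium iodide dye exclusion imaged by high-content microscopy after 12 h chemical exposure (eight concentrations) of MCF-7 cells grown in DMEM plus 10% FBS; values fitted in both directions relative to DMSO.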

Assay [8] in a line: CCTE_Harrill_HTTr_Viability_DMEM_24hr: (Pilot) CCTE's 24-hour Cell Viability Assessment for the High-Throughput Transcriptomics (HTTr) Platform, in MCF-7 cells cultured in DMEM + 10% fetal bovine serum, Harrill Lab (AID 2283975; active = hit-call score of the fitted dose curve at least 0.9, where 1 is the maximum; inactive = score below 0.9). A digest of the protocol:
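Pilot study: propidium iodide dye exclusion, imaged by high content microscopy, after 24 h compound exposure (eight concentrations) in MCF-7 cultured in DMEM + 10% fetal bovine serum; DMSO served as negative control and baseline.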

Assay [9] can be described thus: CCTE_Harrill_HTTr_Viability_PRF_DMEM_6hr: (Pilot) CCTE's 6-hour Cell Viability Assessment for the High-Throughput Transcriptomics (HTTr) Platform, in MCF-7 cells cultured phenol red-free DMEM + 10% charcoal-stripped fetal bovine serum, Harrill Lab (AID 2283976; active = hit-call score of the fitted dose curve at least 0.9, where 1 is the maximum; inactive = score below 0.9). A digest of the protocol: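 Membrane integrity by high-content imaging of propidium iodide uptake, six hours after dosing with eight concentrations. Cells: MCF-7 grown in phenol red-free DMEM plus 10% charcoal-stripped serum; DMSO serves as baseline for bidirectional fits.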

A short description of assay [10]: CCTE_Harrill_HTTr_Viability_PRF_DMEM_12hr: (Pilot) CCTE's 12-hour Cell Viability Assessment for the High-Throughput Transcriptomics (HTTr) Platform, in MCF-7 cells cultured in phenol red-free DMEM + 10% charcoal-stripped fetal bovine serum, Harrill Lab (AID 2283977; active = hit-call score of the fitted dose curve at least 0.9, where 1 is the maximum; inactive = score below 0.9). A digest of the protocol:
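Membrane integrity was scored via propidium iodide dye exclusion imaging, fitted in both directions relative to DMSO. Compounds ran as eight-point dilutions for 12 hours on MCF-7 grown in phenol red-free DMEM plus 10% charcoal-stripped serum.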

Assay [11] is described as follows: CCTE_Harrill_HTTr_Apoptosis_DMEM_6hr: (Pilot) CCTE's 6-hour Apoptosis Assessment for the High-Throughput Transcriptomics (HTTr) Platform, in MCF-7 cells cultured in DMEM + 10% fetal bovine serum, Harrill Lab (AID 2283981; active = hit-call score of the fitted dose curve at least 0.9, where 1 is the maximum; inactive = score below 0.9). A digest of the protocol:
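MCF-7 cells grown in DMEM + 10% FBS were exposed for 6 hours to an eight-point dilution series. CellEvent Caspase 3/7 Green signal was imaged; activity fitted bidirectionally against DMSO.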

The nature of assay [12]: CCTE_Harrill_HTTr_Apoptosis_DMEM_12hr: (Pilot) CCTE's 12-hour Apoptosis Assessment for the High-Throughput Transcriptomics (HTTr) Platform, in MCF-7 cells cultured in DMEM + 10% fetal bovine serum, Harrill Lab (AID 2283982; active = hit-call score of the fitted dose curve at least 0.9, where 1 is the maximum; inactive = score below 0.9). A digest of the protocol:
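Caspase-3/7 activity was measured by high-content imaging (CellEvent Caspase 3/7 Green) after a 12-hour exposure of MCF-7 cells grown in DMEM with 10% FBS. Eight-point concentration series, fitted bidirectionally against vehicle.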

Assay [13] is described as follows: CCTE_Harrill_HTTr_Apoptosis_DMEM_24hr: (Pilot) CCTE's 24-hour Apoptosis Assessment for the High-Throughput Transcriptomics (HTTr) Platform, in MCF-7 cells cultured in DMEM + 10% fetal bovine serum, Harrill Lab (AID 2283983; active = hit-call score of the fitted dose curve at least 0.9, where 1 is the maximum; inactive = score below 0.9). A digest of the protocol: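 Caspase-3/7 activity read by high-content imaging (CellEvent Green reagent) 24 h after dosing. MCF-7 cells grown in DMEM with 10% FBS received an eight-point concentration series; fits were bidirectional versus DMSO.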

A short description of assay [14]: CCTE_Harrill_HTTr_Apoptosis_PRF_DMEM_6hr: (Pilot) CCTE's 6-hour Apoptosis Assessment for the High-Throughput Transcriptomics (HTTr) Platform, in MCF-7 cells cultured phenol red-free DMEM + 10% charcoal-stripped fetal bovine serum, Harrill Lab (AID 2283984; active = hit-call score of the fitted dose curve at least 0.9, where 1 is the maximum; inactive = score below 0.9). A digest of the protocol:
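Caspase-3/7 activity (CellEvent Green) read by high-content imaging 6 h after dosing, eight concentrations. Cells: MCF-7, phenol red-free DMEM with 10% charcoal-stripped serum. Curves fit both directions against DMSO.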

Assay [15] can be described thus: CCTE_Harrill_HTTr_Apoptosis_PRF_DMEM_24hr: (Pilot) CCTE's 24-hour Apoptosis Assessment for the High-Throughput Transcriptomics (HTTr) Platform, in MCF-7 cells cultured in phenol red-free DMEM + 10% charcoal-stripped fetal bovine serum, Harrill Lab (AID 2283986; active = hit-call score of the fitted dose curve at least 0.9, where 1 is the maximum; inactive = score below 0.9). A digest of the protocol: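 Eight concentrations tested for 24 h on MCF-7 grown in charcoal-stripped serum, phenol red-free DMEM. High content imaging of CellEvent Caspase 3/7 Green signal gives apoptosis read-out, fitted both ways relative to DMSO.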

In assay [16] the target is Retinoic acid receptor RXR-alpha (Homo sapiens) (UniProt P19793). The assay is described as follows: TOX21_TR_RXR_BLA_Agonist_Followup_ratio: Tox21 Thyroid Hormone Receptor beta Retinoid X Receptor alpha (RXRa) Agonism Beta-lactamase (BLA) Follow-Up Assay, Ratio (AID 2283968). A digest of the protocol: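 Agonist mode: compounds given to RXRa-bla HEK293T cells at 11 concentrations, triplicate, 16 h at 37C/5% CO2. Readout is the 460:530 nm blue/green ratio after 2 h substrate loading at room temperature; DMSO baseline, 9-cis retinoic acid control.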

Assay [17] in a line: CCTE_Harrill_HTTr_Viability_PRF_DMEM_24hr: (Pilot) CCTE's 24-hour Cell Viability Assessment for the High-Throughput Transcriptomics (HTTr) Platform, in MCF-7 cells cultured in phenol red-free DMEM + 10% charcoal-stripped fetal bovine serum, Harrill Lab (AID 2283980; active = hit-call score of the fitted dose curve at least 0.9, where 1 is the maximum; inactive = score below 0.9). A digest of the protocol: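 Propidium iodide exclusion imaged at 24 h after dosing scores viability; cells were MCF-7 grown in phenol red-free DMEM plus 10% charcoal-stripped serum, tested in eight concentrations, fitted in both directions against DMSO.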

Inconclusive results are not listed. Active and inactive are the calls of the source. The calls were made as follows, unless noted: active = hit-call score of the fitted dose curve at least 0.9, where 1 is the maximum; inconclusive = response in the unintended direction; inactive = score below 0.9.

Sequence of Nucleoli Translocation, AR (gene 367) (P10275 whole entry, looked up, the tested form may be a part): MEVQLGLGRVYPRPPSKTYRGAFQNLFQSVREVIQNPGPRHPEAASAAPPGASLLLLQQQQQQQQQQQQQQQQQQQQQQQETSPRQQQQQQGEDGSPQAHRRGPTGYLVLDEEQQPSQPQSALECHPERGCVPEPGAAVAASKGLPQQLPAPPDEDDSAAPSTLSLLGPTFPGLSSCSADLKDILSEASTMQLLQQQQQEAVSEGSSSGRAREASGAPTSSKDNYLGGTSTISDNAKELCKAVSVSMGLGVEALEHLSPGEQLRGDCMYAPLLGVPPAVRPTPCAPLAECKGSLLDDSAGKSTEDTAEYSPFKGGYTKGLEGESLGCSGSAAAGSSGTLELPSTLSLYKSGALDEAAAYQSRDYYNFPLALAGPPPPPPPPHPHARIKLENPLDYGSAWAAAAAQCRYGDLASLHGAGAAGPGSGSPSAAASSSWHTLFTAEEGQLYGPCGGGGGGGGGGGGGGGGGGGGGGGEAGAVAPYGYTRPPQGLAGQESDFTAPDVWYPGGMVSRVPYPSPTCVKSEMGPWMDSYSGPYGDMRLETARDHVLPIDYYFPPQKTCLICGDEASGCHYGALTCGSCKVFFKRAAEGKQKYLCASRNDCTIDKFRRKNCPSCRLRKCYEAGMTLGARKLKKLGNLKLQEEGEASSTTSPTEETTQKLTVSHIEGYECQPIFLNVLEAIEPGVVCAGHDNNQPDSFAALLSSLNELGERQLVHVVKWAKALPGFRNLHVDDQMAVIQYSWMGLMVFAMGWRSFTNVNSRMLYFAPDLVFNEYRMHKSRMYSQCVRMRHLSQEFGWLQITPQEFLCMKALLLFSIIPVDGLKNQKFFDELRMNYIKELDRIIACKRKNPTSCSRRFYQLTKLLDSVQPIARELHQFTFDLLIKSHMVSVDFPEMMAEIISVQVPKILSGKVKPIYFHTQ
Sequence of Ratio of Nucleoli Translocation and Cytoplasm, AR (gene 367) (P10275 whole entry, looked up): as the sequence (P10275 whole entry, looked up, the tested form may be a part) above
Sequence of Retinoic acid receptor RXR-alpha (Homo sapiens) (P19793 whole entry, looked up): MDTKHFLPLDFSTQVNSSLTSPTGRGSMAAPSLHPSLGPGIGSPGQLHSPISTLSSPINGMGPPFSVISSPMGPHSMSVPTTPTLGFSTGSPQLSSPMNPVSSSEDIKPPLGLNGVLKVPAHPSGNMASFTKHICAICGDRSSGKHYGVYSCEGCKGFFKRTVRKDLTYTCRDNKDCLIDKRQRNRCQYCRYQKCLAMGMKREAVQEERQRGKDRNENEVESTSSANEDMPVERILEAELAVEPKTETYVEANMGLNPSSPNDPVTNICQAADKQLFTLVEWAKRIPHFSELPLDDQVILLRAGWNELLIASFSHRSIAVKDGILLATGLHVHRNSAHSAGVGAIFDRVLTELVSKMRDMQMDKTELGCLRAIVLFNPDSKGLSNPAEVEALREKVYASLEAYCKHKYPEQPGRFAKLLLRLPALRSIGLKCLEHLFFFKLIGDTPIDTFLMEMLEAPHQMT

Take `CCCCCCC(C=O)=Cc1ccccc1`: the call in [1] was inactive.
Turning to `CSc1ccc(Oc2ccc(S(N)(=O)=O)cc2CN(C)C)cc1C`, the molecule was called inactive in assay [2] and in assay [4]. In addition, the AC50 is 50 µM (active) in [3] and 74.8 µM (active) in assay [5].
With `CC(C)(O)c1ccc(CNC(=O)c2cccnc2Oc2ccc(F)cc2)cc1`, in assay [1], the molecule was called inactive.
With `Cc1ccc(-c2cc(C(F)(F)F)nn2-c2ccc(S(N)(=O)=O)cc2)cc1`, the AC50 in the assay on DIO1 (gene 1733) was 170 µM (active); in [2] it was 26.6 µM (active). The molecule was called inactive in [3], in assay [4] and in assay [5].
Consider `CCOCCOCCO`, for which the molecule was classed as inactive in [2], in [3], in [4] and in assay [5].
Take `CCc1cc(C2=C(C(=O)O)N(c3ccccc3C(F)(F)F)S(=O)(=O)c3ccccc32)cc2c1OCO2`: the outcome in assay [1] was inactive.
Take `Cc1ccc(C(C)(C)C)c(O)c1`: the half-maximal activity concentration (AC50) in assay [1] was 44.6 µM (active).
Take `O=Cc1ccccc1C=O`: the AC50 in the assay on DIO1 (gene 1733) was 49.3 µM (active). The outcome in assay [2], in [3] and in assay [4] was inactive.
As to `C=CCCCCCCCCCCCC`, the outcome in [2], in assay [3] and in assay [4] was inactive.
For `Cc1cc(SC2=C(O)C[C@@](CCc3ccc(N)cc3)(C(C)C)OC2=O)c(C(C)(C)C)cc1CO`, the AC50 with DIO1 (gene 1733) was 66.3 µM (active). The outcome in assay [2], in [3], in [4], in [5] and in assay [1] was inactive.
For the molecule `O=C1CCCCC1`, the outcome in assay [2], in assay [3] and in assay [5] was inactive.
Consider `Nc1nc(=S)c2[nH]cnc2[nH]1`, for which the molecule was called inactive in [2], in assay [3] and in [5].
With `COC(=O)[C@H]1[C@H]2C[C@@H]3c4[nH]c5cc(OC)ccc5c4CCN3C[C@H]2C[C@@H](OC(=O)c2cc(OC)c(OC)c(OC)c2)[C@@H]1OC`, the outcome in [6], in assay [7], in assay [8], in [9], in assay [10] and in [11] was inactive. Also, the result in assay [12] and in assay [14] was inactive. Moreover, the AC50 in assay [13] was 46.2 µM (active); in [15] it was 58.3 µM (active).
Take `O=C(Oc1ccccc1)c1cccc(C(=O)Oc2ccccc2)c1`: the outcome in assay [2], in assay [3], in assay [4] and in assay [5] was inactive.
In the case of `Cc1occc(=O)c1O`, the outcome in assay [16] was inactive.
In the case of `CC1=C(C)S(=O)(=O)CCS1(=O)=O`, the call in assay [2], in assay [3] and in [5] was inactive.
For `CCCCCCCCCCCCCCOS(=O)(=O)O`, the AC50 with DIO1 (gene 1733) is 85.7 µM (active).
As to `O=C1OC(c2ccc(O)cc2)(c2ccc(O)cc2)c2ccccc21`, the AC50 in [2] is 86.2 µM (active); in assay [3] it was 78.7 µM (active); in assay [5] it was 77 µM (active); in [1], 32.6 µM (active). The outcome in [4] was inactive.
As to `C#CC(O)C(CC)CCCC` (stereo not drawn), the AC50 in assay [2] was 22.5 µM (active); in assay [4] it was 14.8 µM (active). Further, the result in [3] and in assay [5] was inactive.
With `O=C(NS(=O)(=O)/C=C/c1cccs1)c1ccc(F)cc1Br`, the molecule was classed as inactive in assay [2] and in [5].
For the molecule `CCN(CC)CCOc1ccc(C(=C(Cl)c2ccccc2)c2ccccc2)cc1`, the AC50 in assay [6] was 82.4 µM (active); in assay [7], 65.3 µM (active); in assay [8], 54.8 µM (active); in assay [9], 70 µM (active); in [10], 65.8 µM (active); in [17] it was 50.3 µM (active). For the same molecule, the AC50 was 81.1 µM (active) in assay [11]; 83.4 µM (active) in assay [12]; 66.2 µM (active) in assay [13]; 79.6 µM (active) in assay [14]; 68.3 µM (active) in assay [15]; 70.7 µM (active) in the assay with DIO1 (gene 1733). For the same molecule, the call in assay [2], in assay [3], in assay [4], in assay [5] and in assay [1] was inactive.

These data come from PubChem BioAssay (EPA / NIEHS).
